According to PubChem BioAssay:
Active and inactive are the calls of the source.

Legend:
[1] = adipocyte viability effects, profiling panel, cell-based, 3T3-L1 adipocytes, calcein-AM fluorescence, 48 h, basal (AID 1163); settings: 3T3-L1 adipocytes viability, higher = more signal
[2] = HepG2 cell viability effects, profiling panel, calcein-AM fluorescence, 48 h, basal (AID 1164); settings: higher = more signal
[3] = MM1S cell viability effects, profiling panel, calcein-AM fluorescence, 48 h, basal (AID 1165); settings: higher = more signal;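 also: viability of MM1S multiple myeloma cells under basal unstimulated conditions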
[4] = basal RPMI8226 viability, no added stimulus, profiling panel, cell-based, calcein-AM fluorescence, 48 h, PK04 Diversity Set (AID 1166); settings: RPMI8226 myeloma viability, higher = more signal;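 also: cells grown under basal conditions without added stimulus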
[5] = basal HepG2 mitochondrial membrane potential changes, profiling panel, cell-based, JC-1 fluorescence, 24 h, 100 nL compound (AID 1167); settings: higher = more signal
[6] = basal 3T3-L1 adipocyte mitochondrial potential changes, profiling panel, cell-based, JC-1 fluorescence, 3T3-L1 adipocytes, 24 h, 100 nL compound (AID 1168); settings: JC-1 mitochondrial fluorescence, higher = more signal, called active from +8 up or from −8 down
[7] = basal RPMI8226 mitochondrial membrane potential changes, profiling panel, cell-based, JC-1 fluorescence, 24 h, 100 nL compound (AID 1169); settings: RPMI8226 myeloma, JC-1 mitochondrial potential fluorescence, higher = more signal
[8] = basal MM1S mitochondrial membrane potential changes, profiling panel, cell-based, JC-1 fluorescence, 24 h, 100 nL compound (AID 1170); settings: higher = more signal
[9] = A549 lung cancer cell viability effects, profiling panel, resazurin fluorescence, 24 h, PK04 Diversity Set (AID 1171); settings: higher = more signal, called active from +8 up or from −8 down
[10] = HepG2 liver cancer cell viability effects, profiling panel, resazurin fluorescence, 24 h, PK04 Diversity Set (AID 1172); settings: higher = more signal
[11] = basal S. cerevisiae growth modulation, no modifier, primary screen, OD600, strain BY4716, 24 h, basal condition (AID 1173); settings: OD600, 24 h, higher = more signal, called active from +8 up or from −8 down
[12] = MM1S myeloma cell viability, profiling panel, resazurin fluorescence, basal, 24 h, PK04 Diversity Set (AID 1174); settings: higher = more signal, called active from +8 up or from −8 down;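 also: MM1S multiple myeloma cell line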
[13] = biological target: Dihydroorotate dehydrogenase (quinone), mitochondrial (Plasmodium falciparum (isolate 3D7)) (UniProt Q08210); test: PfDHODH enzyme inhibitors, primary screen, biochemical, C-terminal His tag, absorbance 600 nm (AID 1175); settings: DCIP absorbance 600 nm, higher = more signal, called active from +8 up or from −8 down;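 also: recombinant parasite enzyme with a five histidine tag at its C terminus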
Sequence of Dihydroorotate dehydrogenase (quinone), mitochondrial (Plasmodium falciparum (isolate 3D7)) (Q08210 whole entry, looked up): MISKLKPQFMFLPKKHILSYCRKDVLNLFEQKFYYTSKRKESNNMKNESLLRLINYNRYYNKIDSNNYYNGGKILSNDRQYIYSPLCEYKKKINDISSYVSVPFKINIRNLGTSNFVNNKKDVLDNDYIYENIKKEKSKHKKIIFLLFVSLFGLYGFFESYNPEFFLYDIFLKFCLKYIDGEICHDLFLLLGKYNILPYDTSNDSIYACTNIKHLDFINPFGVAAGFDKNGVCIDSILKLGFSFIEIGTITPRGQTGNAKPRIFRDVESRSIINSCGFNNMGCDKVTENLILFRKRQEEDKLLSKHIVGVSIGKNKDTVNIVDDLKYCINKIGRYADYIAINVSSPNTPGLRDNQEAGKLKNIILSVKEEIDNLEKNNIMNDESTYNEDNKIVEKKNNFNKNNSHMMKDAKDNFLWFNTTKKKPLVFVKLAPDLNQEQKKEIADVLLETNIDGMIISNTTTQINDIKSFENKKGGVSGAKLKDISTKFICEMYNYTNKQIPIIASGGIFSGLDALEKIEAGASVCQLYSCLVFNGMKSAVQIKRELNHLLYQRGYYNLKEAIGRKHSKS

[14] = S. cerevisiae RM11-1a growth modifiers, primary screen, strain RM11-1a, OD600, basal, 24 h (AID 1177); settings: OD600, 24 h, higher = more signal, called active from +8 up or from −8 down;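 also: cultures grown under basal conditions with no added stressor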
[15] = E. coli acrAB mutant growth effects, primary screen, E. coli filamentation inducers, strain DRC39, OD650, 24 h (AID 1178); settings: higher = more signal, called active from +8 up or from −8 down;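 also: growth measured as culture turbidity by optical density at 650 nm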
[16] = E. coli acrAB mutant growth effects, primary screen, E. coli filamentation inducers, strain DRC39, OD650, 48 h (AID 1179);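 also: screen aims at cell division blockers that make cells filament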; settings: E. coli DRC39 delta-acrAB growth, higher = more signal, called active from +8 up or from −8 down
[17] = RPMI8226 myeloma cell viability, profiling panel, resazurin fluorescence, basal, 24 h, PK04 Diversity Set (AID 1180); settings: higher = more signal;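 also: RPMI8826 multiple myeloma cell line at 5000 cells per well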
[18] = biological target: E3 ubiquitin-protein ligase XIAP (Homo sapiens) (UniProt P98170); test: XIAP binders, primary screen, biophysical, small-molecule microarray, fluorescence 635 nm (AID 1181); settings: small-molecule microarray binding, higher = more signal;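 also: score merges 667 nm emission and signal to noise over triplicate slides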
Sequence of E3 ubiquitin-protein ligase XIAP (Homo sapiens) (P98170 whole entry, looked up): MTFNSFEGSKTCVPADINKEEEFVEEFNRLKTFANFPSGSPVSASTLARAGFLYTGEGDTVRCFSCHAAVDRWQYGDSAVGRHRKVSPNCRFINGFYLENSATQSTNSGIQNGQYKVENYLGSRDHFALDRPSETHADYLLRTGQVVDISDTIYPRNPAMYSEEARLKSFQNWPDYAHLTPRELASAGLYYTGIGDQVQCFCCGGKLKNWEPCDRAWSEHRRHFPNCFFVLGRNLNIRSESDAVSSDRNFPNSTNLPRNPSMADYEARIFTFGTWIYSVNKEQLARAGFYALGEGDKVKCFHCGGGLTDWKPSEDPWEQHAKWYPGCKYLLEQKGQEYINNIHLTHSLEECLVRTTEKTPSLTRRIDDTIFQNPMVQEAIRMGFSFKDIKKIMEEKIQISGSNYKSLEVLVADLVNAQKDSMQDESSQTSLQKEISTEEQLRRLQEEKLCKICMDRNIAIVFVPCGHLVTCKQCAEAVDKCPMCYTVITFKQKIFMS

[19] = system: XIP peptide (Xip251-270) binding; test: small-molecule binders of XIP peptide, primary screen, biochemical, small-molecule microarray, fluorescence 635/667 nm, 0.1 µg/mL protein (AID 1182); settings: fluorescent protein binding, 635 nm, higher = more signal, called active from +8 up or from −8 down
XIP peptide (Xip251-270) = test: small-molecule binders of XIP peptide, primary screen, biochemical, small-molecule microarray, fluorescence 635/667 nm, 0.5 µg/mL protein (AID 1183); settings: small-molecule microarray binding, fluorescence 635 nm; higher = more signal

Compound	z-score [1]	z-score [2]	z-score [3]	z-score [4]	z-score [5]	z-score [6]	z-score [7]	z-score [8]	z-score [9]	z-score [10]	z-score [11]	z-score [12]	composite z-score [13]	z-score [14]	z-score [15]	z-score [16]	z-score [17]	composite z-score [18]	composite z-score [19]	composite z-score (XIP peptide (Xip251-270))
COc1ccc([Si](C)(C)[C@@H]2[C@@H](CCn3cc(CCO)nn3)O[C@]3(C(=O)N(Cc4ccc(N5C(=O)c6cccc7cccc5c67)cc4)c4ccccc43)[C@H]2C)cc1	1.91	-4.48	-2.68	-4.34	1.75	2.83 (inactive)	-1.04	-1.78	-2.38 (inactive)	-1.3	-0.456 (inactive)	-5.44 (inactive)	0.0498 (inactive)	0.643 (inactive)	2.2 (inactive)	1.02 (inactive)	-4.14	0.0159	0.437 (inactive)	0.739
O=C1O[C@H](c2ccccc2)[C@H](c2ccccc2)N2[C@H]1[C@@H](C(=O)NC[C@H](O)c1ccccc1)[C@]1(C(=O)Nc3ccc(C#CC4(O)CCCCCC4)cc31)[C@H]2c1ccc(O)cc1	1.43	-0.641	-0.804	-1.62	-1.71	-0.947 (inactive)	-0.672	-0.566	0.814 (inactive)	0.82	-1.55 (inactive)	0.557 (inactive)	-0.154 (inactive)	-0.49 (inactive)	0.487 (inactive)	0.972 (inactive)	0.327	-0.141	1.05 (inactive)	0.444
C=C(/C(=C/C[C@H](OC(=O)c1ccncc1)c1cccc(OCCO)c1)c1cc(C(=O)OC)ccc1OC)C(C)C	1.7	-0.712	-0.026	0.566	2.15	0.746 (inactive)	0.0166	0.343	2.01 (inactive)	0.731	-0.177 (inactive)	1.8 (inactive)	-0.494 (inactive)	-1.06 (inactive)	1.17 (inactive)	0.196 (inactive)	0.987	-0.153	0.236 (inactive)	0.256
COCCOC(=O)N1C(=O)[C@@]2(c3cc(C#CCNC(N)=O)ccc31)[C@H](C(=O)NC[C@H](O)c1ccccc1)[C@H]1C(=O)O[C@H](c3ccccc3)[C@H](c3ccccc3)N1[C@@H]2c1ccc(O)cc1	0.539	0.315	-0.825	0.987	-0.549	0.962 (inactive)	0.161	-0.29	0.0618 (inactive)	0.141	-0.331 (inactive)	0.751 (inactive)	-0.263 (inactive)	0.436 (inactive)	-0.17 (inactive)	0.316 (inactive)	1.46	0.166	1.29 (inactive)	0.178
[N-]=[N+]=NCc1ccccc1C[C@]1(C(=O)NCc2ccccc2)N=C(c2ccc(OCCCO)cc2)O[C@H]1c1ccccc1	0.457	-2.82	-2.07	-2.78	0.671	0.371 (inactive)	-0.819	-1.6	0.225 (inactive)	0.643	2.86 (inactive)	-0.295 (inactive)	2.37 (inactive)	4.01 (inactive)	3.49 (inactive)	1.24 (inactive)	-0.29	0.191	0.279 (inactive)	-0.172
Cc1ccc(S[C@]2(C(=O)NCC(C)C)CC(=O)N(C(C)C)[C@@H]2c2ccc(CO)cc2)cc1	2.25	-1.49	0.623	-0.954	0.34	-0.446 (inactive)	0.134	0.381	0.443 (inactive)	-0.784	0.225 (inactive)	1.13 (inactive)	-0.052 (inactive)	-1.24 (inactive)	1.49 (inactive)	0.719 (inactive)	0.687	-0.0481	-0.467 (inactive)	-0.284
CC(C)(C)OC(=O)CC[C@@]1(C(=O)N2CCOCC2)N=C(c2ccc(OCCCO)cc2)O[C@@H]1c1ccccc1	0.861	-0.215	0.317	0.414	0.652	1.08 (inactive)	-0.959	0.609	1.6 (inactive)	0.957	0.0776 (inactive)	1.43 (inactive)	0.464 (inactive)	0.732 (inactive)	2.19 (inactive)	0.869 (inactive)	1.53	0.105	1.6 (inactive)	-0.326
C=CCNC(=O)[C@H]1[C@@H]2C(=O)O[C@@H](c3ccccc3)[C@@H](c3ccccc3)N2[C@@H](c2ccccc2OCCO)[C@]12C(=O)N(C(=O)OCCOC)c1ccc(C#CCCO)cc12	0.674	-0.123	-2.04	-1.42	0.534	0.825 (inactive)	-0.847	-0.665	0.659 (inactive)	-0.156	0.799 (inactive)	0.287 (inactive)	-0.409 (inactive)	1.57 (inactive)	0.488 (inactive)	0.985 (inactive)	-0.0311	0.355	0.58 (inactive)	0.507
O=C(NCc1ccccc1)[C@@H]1c2ccccc2C(=O)N(Cc2ccccc2Cl)[C@H]1c1ccc(CO)cc1	1.23	-0.005	0.138	-0.256	1.99	-0.0174 (inactive)	-0.939	-0.0877	1.39 (inactive)	0.714	-1.18 (inactive)	0.687 (inactive)	-1.17 (inactive)	-1.44 (inactive)	0.392 (inactive)	0.123 (inactive)	1.63	0.0115	0.188 (inactive)	0.819
C=CCN1C(=O)[C@@]2(O[C@@H](CCO)[C@H]([Si](C)(C)c3ccc(OC)cc3)[C@H]2C)c2cc(N3C(=O)c4cccc5cccc3c45)ccc21	-1.3	-4.72	-2.92	-4.4	-2.34	2.26 (inactive)	-1.01	-2.09	-4.58 (inactive)	-6.14	0.275 (inactive)	-8.59 (active)	0.901 (inactive)	5.51 (inactive)	2.57 (inactive)	2.05 (inactive)	-6.03	0.0411	0.777 (inactive)	0.714
CCN(CC)c1ccc(N2CC=CC34O[C@@H]5C=CCOC(=O)[C@@H]5[C@H]3C(=O)N(C(CO)C(C)C)[C@@H]4C2=O)cc1 (stereo not given in full)	0.471	0.121	-0.413	-0.201	0.296	0.688 (inactive)	1.08	0.728	0.461 (inactive)	0.492	0.0588 (inactive)	0.913 (inactive)	0.764 (inactive)	1.24 (inactive)	1.21 (inactive)	1.09 (inactive)	0.687	0.0139	-0.0795 (inactive)	-0.51
C#CCN1C(C(=O)OCC)OC[C@H]1c1ccccc1 (stereo not given in full)	0.714	-0.0851	0.712	-0.181	1.06	0.842 (inactive)	0.297	-0.316	-0.282 (inactive)	0.513	-6.25 (inactive)	1.49 (inactive)	0.253 (inactive)	-2.24 (inactive)	2.47 (inactive)	0.724 (inactive)	0.0912	-0.227	-0.0319 (inactive)	-0.258
COCCCN1C(=O)[C@@]2(Cc3ccccc31)c1ccccc1C(=O)N(Cc1ccccc1Cl)[C@H]2c1ccc(CO)cc1	-0.414	0.0836	0.712	0.485	1.58	1.33 (inactive)	0.15	0.828	-0.306 (inactive)	-0.384	-0.846 (inactive)	0.686 (inactive)	-12.4 (active)	-0.921 (inactive)	0.56 (inactive)	0.891 (inactive)	0.902	-0.0699	-0.31 (inactive)	0.107
